PubChem BioAssay AID1745849 (National Center for Advancing Translational Sciences (NCATS), 2022)
Hit rate of the full screen: of about 2,100 compounds, about 320 (15%) were called active. Roughly 52% stayed inconclusive and do not appear here. The list shows a part of the results. Unmarked numbers belong to inactive results. Calls come from the whole dose curve; as a rule, active = well fitted cell-killing curve with a large enough effect; inconclusive = small, poorly fitted or top-dose-only effect, or effect the other way; inactive = flat fitted curve, though single readings scatter.

Experiment: Viability Counterscreen for CMV-Luciferase Assay of Inhibitors of ATXN expression; note: nearly all actives have a fitted effect of over 55% in size
Details: HEK-293 CMV-luciferase cells viability, protease fluorescence, 24 h; activity change, negative = cytotoxicity: at the top concentration
In short: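 Compounds are tested in a dilution series on HEK-293 cells carrying the CMV-driven luciferase. After a 24 hr incubation, a protease substrate (25 uM final, 30 min) gives the viability fluorescence, and SteadyGlo gives the reporter luminescence.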
% is set by controls: 0 for no effect and ±100 for the full control effect; potency is the fitted concentration of half-maximal effect.

Question: Which “activity change, negative = cytotoxicity” value does the source give for `Cc1cc(C)c(CSc2ncc(-c3ccc([N+](=O)[O-])cc3)[nH]2)c(C)c1` here?
Answer: Its value is 0.339% [at 57.5 µM].

Question: Which “activity change, negative = cytotoxicity” value does the source give for `O=C(CCc1ccccc1)N/N=C/c1cc(Br)ccc1O` here?
Answer: The value was -29.8%.

Question: With `COc1ccc(-c2c[n+]3c4n2CCCCC4=C(c2ccc(Br)cc2)C3)cc1` as the molecule, how does the “activity change, negative = cytotoxicity” value read?
Answer: The value was -20%.

Question: Which “activity change, negative = cytotoxicity” value does the source give for `Cc1cc(C)n(CC(O)Cn2c3ccc(Cl)cc3c3cc(Cl)ccc32)c(=O)n1` (stereo not drawn) here?
Answer: The value was -19.8%.

Question: Which “activity change, negative = cytotoxicity” value does the source give for `Cc1cccc(CN2C(=O)/C(=C\c3ccc(C(=O)NCCN4CCOCC4)cc3)Sc3ccccc32)c1` here?
Answer: The value was -13.8% [at 57.5 µM].

Question: For `O=C(Nc1nonc1-c1ccc(Cl)cc1)c1ccccc1`, which “activity change, negative = cytotoxicity” value is on record?
Answer: The value was -28.7% [at 57.5 µM].

Question: For `O=C1CN(C(=O)c2c(F)cccc2F)C(c2ccc(F)cc2)c2cc(Br)ccc2N1` (stereo not drawn), which “activity change, negative = cytotoxicity” value is on record?
Answer: The value was -5.84%.

Question: With `CC1CCCN(S(=O)(=O)c2ccc(C(=O)Nc3nnc(-c4ccccc4Cl)o3)cc2)C1` (stereo not drawn) as the molecule, how does the “activity change, negative = cytotoxicity” value read?
Answer: The value was -14%.

Question: For `CN(C)c1cc[n+](CC(=O)c2ccc(-c3ccccc3)cc2)cc1`, which “activity change, negative = cytotoxicity” value is on record?
Answer: Its value is -28.5%.

Question: With `Cc1ccc(F)cc1-c1cc2nc(NCCCN(C)C)n(C)c(=O)c2s1` as the molecule, how does the “activity change, negative = cytotoxicity” value read?
Answer: Its value is -13.1% [at 57.5 µM].

Question: With `CN(C)CCCNC(=O)/C=C/c1ccc(OCc2c(F)cccc2Cl)cc1` as the molecule, how does the “activity change, negative = cytotoxicity” value read?
Answer: The value was -26.6% [at 57.5 µM].

Question: With `O=C(CNC(=O)c1ccco1)N/N=C/c1cc(Br)ccc1O` as the molecule, how does the “activity change, negative = cytotoxicity” value read?
Answer: Its value is -12.2% [at 57.5 µM].

Question: For `CCOc1ccc(/C=C/[N+](=O)[O-])c2ccccc12`, which Potency is on record?
Answer: The Potency was 20 µM (active).

Question: Which “activity change, negative = cytotoxicity” value does the source give for `COc1ccc(Br)cc1C(=O)Nc1ccccc1N1CCN(C(=O)c2ccccc2)CC1` here?
Answer: Its value is -13.6%.

Question: With `CCOc1ccccc1NC(=O)CCCc1nc2ccccc2c(=O)[nH]1` as the molecule, how does the “activity change, negative = cytotoxicity” value read?
Answer: Its value is -24.3%.

Question: With `Nc1ccc(Oc2ccccc2-c2ccccc2)cc1` as the molecule, how does the “activity change, negative = cytotoxicity” value read?
Answer: The value was 13.4%.

Question: With `COc1ccc2c(c1)C(SCC(=O)NCCc1ccc(Cl)cc1)CC(C)(C)O2` (stereo not drawn) as the molecule, how does the “activity change, negative = cytotoxicity” value read?
Answer: The value was 0.357%.

Question: With `CCN(CC)c1ccc(/C=C/c2cccc[n+]2C)c(OC)c1` as the molecule, how does the Potency read?
Answer: The Potency was 14.1 µM (active).

Question: Which “activity change, negative = cytotoxicity” value does the source give for `COc1cccc(C(=O)Nc2nc(-c3ccc(S(=O)(=O)N4CCOCC4)cc3)cs2)c1` here?
Answer: The value was -15.2%.

Question: Which Potency does the source give for `O=c1c2ccc(Cl)cc2nc(-c2cccc(C(F)(F)F)c2)n1O` here?
Answer: The Potency was 10 µM (active).

Question: For `O=[N+]([O-])c1c(Nc2ccccn2)cc(Cl)c2nonc12`, which Potency is on record?
Answer: The Potency was 11.2 µM (active).

Question: Which “activity change, negative = cytotoxicity” value does the source give for `CCC(=O)OC1(C(C)=O)CCC2C3CCC4=CC(=O)CCC4(C)C3CCC21C` (stereo not drawn) here?
Answer: The value was -2.45% [at 57.5 µM].

Question: For `O=S(=O)(Cc1cc(NCc2ccccc2)nc(-c2ccccn2)n1)c1ccccc1`, which “activity change, negative = cytotoxicity” value is on record?
Answer: Its value is -10.2% [at 57.5 µM].

Question: With `CC1(C)Cc2ccccc2C2=NNC(=O)C2=N1` as the molecule, how does the Potency read?
Answer: The Potency was 25.1 µM (active).

Question: For `CCCc1nc(C)cc(N2CCN(c3ccccc3)CC2)n1`, which “activity change, negative = cytotoxicity” value is on record?
Answer: Its value is -29.5% [at 57.5 µM].

Question: With `Cc1ccc(S(=O)(=O)c2nc(NCc3ccc4c(c3)OCO4)sc2Cl)cc1` as the molecule, how does the “activity change, negative = cytotoxicity” value read?
Answer: Its value is -13.9% [at 57.5 µM].

Question: For `Cc1ccc(/C=C2\SC(=S)N(CCCC(=O)NC3CCCC3)C2=O)cc1`, which “activity change, negative = cytotoxicity” value is on record?
Answer: Its value is -8.21% [at 57.5 µM].

Question: Which “activity change, negative = cytotoxicity” value does the source give for `Cc1cc(OCC(=O)NC(C)c2ccccc2)ccc1[N+](=O)[O-]` (stereo not drawn) here?
Answer: Its value is 1.14%.
